We go through 31 compounds from PubChem BioAssay (Tox21).

Molecules are shown by their SMILES. Results filed as inconclusive are left out. A call without a number means that no potency is given here. Activity calls are given as the source filed them. Calls follow the shape of the dose curve; as a rule, active = well fitted activation curve with a large enough effect in the repeat runs; inconclusive = weak or mixed curves; inactive = no such curve, though single readings can be large or run the other way.
Potency is read from the fitted curve at half-maximal effect.

The nature of the assay: qHTS assay to identify small molecule agonists of the estrogen related receptor signaling pathway with the pleiotropic PPARgamma coactivator (PGC) (AID 1224823). The settings on record: ERR/PGC reporter cell line, luciferase agonist mode; series mostly up to 46.1 µM. An outline of the steps:
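In this quantitative high-throughput screen, an 18 h, 37 C treatment of PGC/ERR cells with compounds in DMSO preceded a One-Glo luminescence read taken after 30 min at room temperature.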
In general terms: In qHTS, concentration-response curves come from the screen itself.
Take `CC(C)c1ccc2c(c1)c(SC(C)(C)C)c(CC(C)(C)C(=O)O)n2Cc1ccc(Cl)cc1`: the Potency entry is “inactive”.

`CCc1ccc(/C=C2/SC(=S)NC2=O)cc1`: the Potency result was “inactive”.

`Cc1ccc(S(=O)(=O)N[C@@H](Cc2ccccc2)C(=O)CCl)cc1`: the Potency entry is “inactive”.

For the compound `CCCCS(=N)(=O)CC[C@H](N)C(=O)O` (stereo partly specified), the Potency entry was “inactive”.

Consider `COc1cc2c(CCNC(C)=O)c[nH]c2cc1O`, for which the Potency entry is “inactive”.

Take `Cc1cc2c(cc1Cl)N(C(=O)Nc1ccc(Oc3cccnc3C)nc1)CC2`: the Potency result is “inactive”.

As for `Oc1cc2c(c(Cl)c1O)CCNCC2c1ccccc1` (stereo unspecified), the Potency entry is “inactive”.

For `CN(C)c1cc2c(Nc3ccc4c(cnn4Cc4ccccc4)c3)ncnc2cn1`, the Potency entry is “inactive”.

As to `COC1=C(OC)C(=O)c2ccccc2C1=O`, the Potency entry was “inactive”.

As to `CN=c1nc(-c2ccccc2)n(-c2ccccc2)s1`, the Potency entry is “inactive”.

As to `C=CC[C@H](N)C(=O)O`, the Potency result is “inactive”.

Consider `COc1cc(OC)cc(-c2cc3cnc(N)nc3nc2NC(=O)NC(C)(C)C)c1`, for which the Potency result is “inactive”.

`CCOC(=O)C1=C(C)NC(C)=C(C(=O)OCC)C1c1c(F)c(F)c(F)c(F)c1F`: the Potency entry is “inactive”.

For the compound `COc1ccc(C(=O)/C(Cc2cc(OC)c(OC)c(OC)c2)=C(\C(=O)O)c2ccc3c(c2)OCO3)cc1`, the Potency result was “inactive”.

As for `CC(C)(C)c1ccc(S(=O)(=O)/C=C/C#N)cc1`, the Potency entry is “inactive”.

Regarding `O=C(c1ccc(Cl)cc1)N1CCN(c2ccc([N+](=O)[O-])c3ncccc23)CC1`, the Potency entry is “inactive”.

With `O=C1NCc2c1c1c3ccccc3[nH]c1c1[nH]c3ccccc3c21`, the Potency entry was “inactive”.

Consider `NC[C@@H]1O[C@H](C23CC4CC(CC(C4)C2)C3)Cc2c1ccc(O)c2O`, for which the Potency entry was “inactive”.

For `CN(C)c1ccc(/C=C2\C(=O)Nc3ccccc32)cc1`, the Potency was 3.1 µM (active).

Consider `CCN(c1nc(N)c(C(=O)N=C(N)N)nc1Cl)C(C)C`, for which the Potency entry was “inactive”.

As for `Nc1ccc2c3c(cccc13)C(=O)NC2=O`, the Potency result is “inactive”.

`O=C(O)c1cc([N+](=O)[O-])ccc1NCCCc1ccccc1`: the Potency entry is “inactive”.

On to `COc1cccc(C(=O)NCCN2CCN(c3ccc(Cl)cc3)CC2)c1`, for which the Potency entry was “inactive”.

For the compound `O=C1c2ccccc2-c2n[nH]c3cccc1c23`, the Potency result is “inactive”.

Consider `O=C(NOCC1CC1)c1cc(Br)c(F)c(F)c1Nc1ccc(I)cc1Cl`, for which the Potency entry was “inactive”.

For the compound `O=[N+]([O-])c1ccc(-c2nc(-c3ccc(F)cc3)c(-c3ccncc3)[nH]2)cc1`, the Potency result was “inactive”.

On to `C[C@H](O)C(=O)C1=Nc2c(nc(N)[nH]c2=O)NC1`, for which the Potency result is “inactive”.

`CC1(C)C(=O)N(CCN2CCC(C(=O)c3ccc(F)cc3)CC2)c2ccccc21`: the Potency result was “inactive”.

Take `C=C1C(=O)O[C@@H]2[C@H]3O[C@]3(C)CCC=C(C)CC[C@@H]12`: the Potency result was “inactive”.

For `NC(N)=NC(=O)c1nc(Cl)c(N2CCCCCC2)nc1N`, the Potency entry is “inactive”.

As for `Cc1nc(N=Nc2cc(S(=O)(=O)O)c3cc([N+](=O)[O-])cc(S(=O)(=O)O)c3c2)c(COP(=O)(O)O)c(C=O)c1O`, the Potency entry is “inactive”.
